Values joined by “and” are separate entries in the source; they are usually repeats but may differ in a detail not shown here. Identical values can stand only once. The panel holds about 83,000 compounds, 20% with a hit somewhere; the sample as a whole holds those more often.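 48-hour exposure, single concentration, 96-well plates; percent growth endpoint where 0 means no net growth. Active: below 10.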 Unmarked numbers belong to inactive results. Active and inactive are the calls of the source.

The first experiment deals with NCI-H23 lung. In words: NCI-60 one-dose screen, 48 h (100 = growth as untreated, 0 = no growth, -100 = all killed). The note with it: 10 µM. How it is done: Growth inhibition of the NCI-H23 human Non-Small Cell Lung tumor cell line is measured as a screen for anti-cancer activity. Cells are grown in 96 well plates and exposed to the test compound for 48 hours. Compounds are tested at a single concentration, which is 10^-5 M for most compounds. The reported endpoint is percent growth (GI% or GIPRCNT), where numbers from 0 - 100% represent growth inhibition, and numbers from -100% - 0 represent cell death. For example, a value of 40 represents 60% growth inhibition. A value of 0 means no net growth occurred over the course of the experiment. A value of -40 indicates 40% of cells at the beginning of the experiment died by the end of the experiment. A value of -100 means all cells are dead at the end of the experiment.
NCI-60 Human Tumor Cell Lines Screen was performed using the standard one-dose NCI protocol, which is described in more detail at https://dtp.cancer.gov/discovery_development/nci-60/default.htm.
Compounds with GIPRCNT values below 10 were considered active. Activity score was based on GIPRCNT using the following formula: […]
Score is 0 for GIPRCNT values of 100 or above, 50 for GIPRCNT values of 0, and 100 for GIPRCNT values of -100.
With `CC(=O)/C=C/c1ccc(OCc2ccc(C(C)(C)C)cc2)cc1`, the growth is 52.5%.

Staying with this experiment, now noted: 10 µM unless noted.
Consider `COc1ccc2c(c1)CC[C@@H]1[C@@H]2CC[C@]2(C)C3C(=CCC4C(=O)N(c5ccccc5)C(=O)C43)C[C@@H]12` (stereo not given in full), for which the growth is 84.4%.

As to `C=C1CC[C@@H]2[C@](C)(COC(C)=O)[C@H](OC(C)=O)CC[C@@]2(C)[C@@H]1CC(Nc1ccc(S(=O)(=O)Nc2nccs2)cc1)C1=CCOC1=O` (stereo not given in full), the growth is 38.1%.

Turning to `COc1ccc(-c2nc(Cl)c3c(C)nn(-c4ccc(F)cc4)c3n2)cc1`, the growth is 97.1%.

As for `O=C1OCC2=C1C(c1cccc([N+](=O)[O-])c1)c1cc3c(cc1N2CCO)CCC3` (stereo not given), the growth is 23.2%.

Consider `COC1/C=C/OC2(C)Oc3c(C)c(O)c4c(O)c(c(C=NOC(c5ccccc5)c5ccccc5)c(O)c4c3C2=O)NC(=O)/C(C)=C/C=C/C(C)C(O)C(C)C(O)C(C)C(OC(C)=O)C1C` (stereo not given), for which the growth is 21.8%.

For `O=C(/C=C/c1ccc(F)cc1)Nc1ncc(Cc2ccc(F)cc2)s1`, the growth is 61.5%.

As to `COc1ccc(Cl)cc1Nc1nc(C(F)(F)F)ccc1C(=O)N/N=C/c1ccc(N(C)C)cc1`, the growth was 95.4%.

On to `CCOC(=O)C(=Cc1ccc(C#N)cc1)C(=O)OCC`, for which the growth is 55.5%.

As for `COc1ccc(Oc2nc(Nc3ccc(N4CCOCC4)cc3)ncc2NC(=O)c2cccc(C(F)(F)F)c2)cc1`, the growth is 87.3%.

In the case of `CC/C(=C(/c1ccc(O)cc1)c1ccc(OCCN2CCCCCC2)cc1)c1ccc(Cl)cc1`, the growth is 80.4%.

With `CCOC(=O)c1cc2c(n1Cc1cc(OC)cc(OC)c1Br)-c1nc(NC(C)=O)sc1CCC2`, the growth is 73.2%.

For the compound `COc1cc(CO)cc2cc3ccccc3nc12`, the growth was 97.3%.

In the case of `COC(=O)N/N=C/c1c[n+]([O-])c2ccccc2[n+]1[O-]`, the growth is 98.6%.

Turning to `CN1Cn2c(ccc2C(F)(F)F)C(=O)CS1(=O)=O`, the growth is 108%.

Turning to `Cc1nc2cccc(NCCCCC(=O)NO)c2c(=O)n1-c1ccccc1`, the growth was 69.3%.

As for `COc1ccc(/C=C2/C(=O)N=C3N2NC(c2ccccc2)=CN3c2ccccc2)cc1`, the growth was 86.4%.

For `O=c1ccc2nc(-c3ccccn3)nn(-c3ccccc3)c-2c1`, the growth is 89.5%.

In the case of `COc1ccc(C/C(C)=C(\c2ccc(O)cc2)c2ccc(OCCCN(C)C)cc2)cc1`, the growth is 91.8%.

For `O=C(N=Nc1c(O)[nH]c2ccccc12)Nc1ccccc1Cl`, the growth is 80.1%.

Turning to `COc1cc2c(cc1OCCCOC1=C=C=C(c3ccc4c(c3)c3cc(-c5ccc(OCCCOc6cc7c(cc6OC)C(=O)N6CCC[C@H]6C=N7)cc5)ccc3n4S(=O)(=O)c3ccc(C)cc3)C=C1)N=C[C@@H]1CCCN1C2=O`, the growth is 36.7%.

For `N=c1ccccn1CCO`, the growth is 101%.

Take `COc1ccc2nc3cc(Cl)ccc3c(NCCCNCCC(C)O)c2c1` (stereo not given): the growth is -48.8% (active).

With `O=C(Nc1cc(C(F)(F)F)cc(C(F)(F)F)c1)c1cc(Cl)ccc1O`, the growth is -25.2% (active) and -11.5% (active).

As for `COc1ccc(C2Nc3nc(SC)nc(N)c3N=C3c4ccccc4CCC32)cc1` (stereo not given), the growth was 72.4%.

Consider `O=C([C@H]1C[C@H]1c1ccc(S(F)(F)(F)(F)F)cc1)N1CCN(c2cc(Cl)ccc2C(F)(F)F)CC1`, for which the growth was 91.2%.

`OB(O)c1ccsc1-c1nc2ccc3[nH]ncc3c2c2c1CCCC2`: the growth is 51.6%.

For the compound `COc1ccc(Oc2nc(Nc3ccc(N4CCOCC4)cc3)ncc2NC(=O)c2cc(OC)cc(OC)c2)cc1`, the growth was 101%.

On to `C=C(CN1CC=CCC1)[C@@H]1CC[C@]2(COC(C)=O)CC[C@]3(C)[C@H](CC[C@@H]4[C@@]5(C)CC[C@H](O)C(C)(C)[C@@H]5CC[C@]43C)[C@@H]12`, for which the growth is 102%.

As to `C#CCn1cnc2cnc(Nc3cccc(NC(=O)CCl)c3)nc21`, the growth was -8.25% [6.25 µM] (active).

Regarding `CCN(c1cc(-c2ccc(CN3CCC(/C=C/S(=O)(=O)c4ccccc4)CC3)cc2)cc(C(=O)NCc2c(C)cc(C)[nH]c2=O)c1C)C1CCOCC1`, the growth is 81.4%.

On to `COC(=O)c1c2c(c(C)[n+]([O-])c1C)C(=O)C(NCCN1CCOCC1)=CC2=O`, for which the growth was 59.7%.

Turning to `COc1cc(NC2CCCCC2O)c2nc(-c3ccc(Cl)cc3)ccc2c1` (stereo not given), the growth was 84.2% and 98.5%.

For the compound `CCOC(=O)c1nnn(Cc2cc(=O)oc3c2ccc2ccccc23)c1C`, the growth is 102%.

For `O=S(=O)(O)c1ccc(N=Nc2ccc(N=Nc3cccc4ccccc34)c(S(=O)(=O)O)c2)cc1`, the growth is 91.5%.

Turning to `COc1c(NC=O)c2c(c([N+](=O)[O-])c1OC)C(=O)OC2`, the growth is 113% and 97.9%.

Regarding `COc1cc(Nc2nc3ccccc3cc2C(=O)Nc2ccc(F)c(F)c2)cc(OC)c1OC`, the growth was 9.57% (active).

With `Cc1ccc(-c2nc(C#N)c(S(=O)(=O)N(C)C)o2)cc1`, the growth is 89.2%.

For the compound `Cc1c(CC(=O)OCCO)cc(-c2ccc(Cl)cc2)n1-c1ccccc1`, the growth is 82.3%.

The experiment is the same for the next values; noted with them: 100 µM.
For `CC(=O)/C=C/c1ccc(OCc2ccc(C(C)(C)C)cc2)cc1`, the growth is 31.7%.

Source of the values: PubChem BioAssay (NCI).
